Inconclusive results are not listed. Calls of active or inactive are those of the source. Unless noted, calls come from the whole dose curve; as a rule, active = well fitted curve in the direction sought with a large enough effect; inconclusive = small, poorly fitted or top-dose-only effect, or another doubt; inactive = no such curve, though single readings can be large; an effect the other way counts as inactive or inconclusive.
Columns and labels:
[1] = AP1 Signaling Pathway (AID 357; active = well fitted curve in either direction with a large enough effect, not every such curve was filed as active;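 note: ME-180 reporter cells stimulated with EGF at its EC50 level; % is set by controls: 0 for no effect and ±100 for the full control effect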)
Procedure, shortened: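 A ratiometric CCF4 readout (405 nm excitation; 460 and 530 nm emission) quantified AP-1-driven beta-lactamase in ME-180 cells after 5 h with compound and EC50 EGF; AC50 values were derived for activators and inhibitors.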

[2] = target: Cytochrome P450 1A2 (Homo sapiens) (UniProt P05177); assay: p450-cyp1a2 (AID 410; calls by dose curve; note: potency is the fitted concentration of half-maximal effect;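 for activity change, negative = inhibition: -100% = full effect of reference inhibitor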)
Sequence of Cytochrome P450 1A2 (Homo sapiens) (P05177 whole entry, looked up): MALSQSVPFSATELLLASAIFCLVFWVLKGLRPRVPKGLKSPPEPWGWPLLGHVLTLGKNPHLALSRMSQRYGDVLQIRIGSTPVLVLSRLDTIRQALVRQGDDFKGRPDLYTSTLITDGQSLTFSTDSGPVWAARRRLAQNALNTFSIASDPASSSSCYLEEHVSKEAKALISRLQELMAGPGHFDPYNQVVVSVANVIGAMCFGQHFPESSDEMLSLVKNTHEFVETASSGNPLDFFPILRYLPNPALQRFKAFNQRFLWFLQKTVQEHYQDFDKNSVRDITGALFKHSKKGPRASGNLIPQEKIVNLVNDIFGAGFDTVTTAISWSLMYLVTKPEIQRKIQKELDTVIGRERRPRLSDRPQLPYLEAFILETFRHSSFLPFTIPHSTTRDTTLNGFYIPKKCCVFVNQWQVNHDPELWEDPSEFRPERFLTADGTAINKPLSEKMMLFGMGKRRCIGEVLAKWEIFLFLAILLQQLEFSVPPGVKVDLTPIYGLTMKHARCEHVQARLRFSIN
Procedure, shortened: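 Read-out is luminescence from luciferin produced by CYP1A2 demethylation of Luciferin-ME (100uM, at Km). Detection reagent stopped the 60 min NADPH-dependent reaction; signals were normalized to 57 uM furafylline.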

[3] = Stat Signaling Pathway (AID 446; active = well fitted curve in either direction with a large enough effect, not every such curve was filed as active;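 note: ME-180 cervical cancer cells given 40 pM IL-6 alongside compound; SIE-controlled beta-lactamase reporter measured as 460/530 nm FRET emission ratio; % is set by controls: 0 for no effect and ±100 for the full control effect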)
Procedure, shortened: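 Compound effects on IL-6-induced STAT reporter activity were measured in ME-180 cells. After overnight culture, cells were co-treated with 40 pM IL-6 for 5 hrs before beta-lactamase substrate loading at room temperature.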

[4] = target: Glucocorticoid receptor (Homo sapiens) (UniProt P04150); assay: GR-GFP Redistribution (AID 450;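 active = compounds whose dose series gives a full or clear partial fitted curve of increased nuclear translocation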; note: potency is the fitted concentration of half-maximal effect); conditions: U2OS GR-GFP nuclear translocation, laser cytometry, 2 h
Sequence of Glucocorticoid receptor (Homo sapiens) (P04150 whole entry, looked up, the tested form may be a part): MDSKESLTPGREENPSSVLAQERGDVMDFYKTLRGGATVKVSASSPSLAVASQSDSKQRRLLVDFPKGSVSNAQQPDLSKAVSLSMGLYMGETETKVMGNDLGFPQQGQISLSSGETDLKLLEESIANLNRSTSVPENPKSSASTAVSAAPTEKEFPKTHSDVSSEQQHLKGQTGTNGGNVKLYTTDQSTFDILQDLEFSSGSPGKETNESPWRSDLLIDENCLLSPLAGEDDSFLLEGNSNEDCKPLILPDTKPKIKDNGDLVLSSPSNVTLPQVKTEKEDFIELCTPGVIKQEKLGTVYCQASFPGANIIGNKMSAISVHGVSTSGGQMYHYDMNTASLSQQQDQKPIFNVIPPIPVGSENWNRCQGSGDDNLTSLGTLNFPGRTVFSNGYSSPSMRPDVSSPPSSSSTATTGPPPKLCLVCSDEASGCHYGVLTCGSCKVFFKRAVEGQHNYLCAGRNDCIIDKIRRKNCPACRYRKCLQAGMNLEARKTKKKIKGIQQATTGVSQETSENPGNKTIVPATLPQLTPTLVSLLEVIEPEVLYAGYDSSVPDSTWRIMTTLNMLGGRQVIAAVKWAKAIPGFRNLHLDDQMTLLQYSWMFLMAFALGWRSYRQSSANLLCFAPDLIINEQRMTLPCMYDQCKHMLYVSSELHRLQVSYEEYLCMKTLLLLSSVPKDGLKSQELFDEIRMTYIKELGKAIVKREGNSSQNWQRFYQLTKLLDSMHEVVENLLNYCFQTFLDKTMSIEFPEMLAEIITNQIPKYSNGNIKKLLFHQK

[5] = target: Glucocorticoid receptor (Homo sapiens) (UniProt P04150); assay: GR-EFC Redistribution (AID 451; calls by dose curve; note: potency is the fitted concentration of half-maximal effect); conditions: CHO-K1 GR-EFC translocation, beta-gal luminescence, 2 h
Procedure, shortened: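 CHO-K1 cells expressing nuclear EA and GR-ED fragments of b-gal; compounds titrated up to 46 uM final, 2 h at 37 C. GR nuclear translocation read as complemented b-gal luminescence after 1 h RT detection.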

[6] = target: Mitogen-activated protein kinase 10 (Mus musculus) (UniProt Q61831); assay: JNK3 AlphaScreen Assay (AID 530; active = well fitted curve in either direction with a large enough effect, not every such curve was filed as active;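 note: kinase came from lysate of stimulated human HepG2 cells; signal reports phosphorylation of biotinylated GST-cJun 1-79 at Ser73 with 10 µM ATP; % is set by controls: 0 for no effect and ±100 for the full control effect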)
Procedure, shortened: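 HepG2 lysate (IL-1b/TNFa pre-activated) + biotin-GST-cJun 1-79 + anti-pSer73 cJun; cpd titration, 15 min RT; ATP 10 uM start; Tris pH 7.6, MgCl2, DTT, vanadate; beads in EDTA buffer; AlphaScreen.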

[7] = target: 3',5'-cyclic-AMP phosphodiesterase 4B (Homo sapiens) (UniProt Q07343); assay: qHTS Assay for Inhibitors of PDE-IV (AID 607; active = well fitted activation curve with a large enough effect in the main read-out, with a control signal flat, not every such curve was filed as active; note: % of control where 0% means no effect)
Sequence of 3',5'-cyclic-AMP phosphodiesterase 4B (Homo sapiens) (Q07343 whole entry, looked up): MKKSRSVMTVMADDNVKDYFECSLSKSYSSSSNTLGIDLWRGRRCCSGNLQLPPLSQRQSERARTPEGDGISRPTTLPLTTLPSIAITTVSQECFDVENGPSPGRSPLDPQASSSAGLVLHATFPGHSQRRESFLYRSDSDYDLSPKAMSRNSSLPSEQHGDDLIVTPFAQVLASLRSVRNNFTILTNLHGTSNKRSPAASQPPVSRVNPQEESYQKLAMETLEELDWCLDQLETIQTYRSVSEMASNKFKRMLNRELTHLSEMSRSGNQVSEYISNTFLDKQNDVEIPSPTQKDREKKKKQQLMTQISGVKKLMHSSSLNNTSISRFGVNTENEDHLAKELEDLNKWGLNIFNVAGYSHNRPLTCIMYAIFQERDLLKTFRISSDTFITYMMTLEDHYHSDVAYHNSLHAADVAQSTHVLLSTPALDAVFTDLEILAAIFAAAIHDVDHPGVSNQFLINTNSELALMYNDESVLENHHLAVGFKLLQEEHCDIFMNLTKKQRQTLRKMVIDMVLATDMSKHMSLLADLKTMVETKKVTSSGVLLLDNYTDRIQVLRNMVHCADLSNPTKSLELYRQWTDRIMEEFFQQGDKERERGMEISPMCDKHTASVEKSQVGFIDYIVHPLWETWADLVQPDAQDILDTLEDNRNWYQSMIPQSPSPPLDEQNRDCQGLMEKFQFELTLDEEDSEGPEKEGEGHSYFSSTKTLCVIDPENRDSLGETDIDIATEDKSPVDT
Procedure, shortened: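 ACTOne HEK293 cells carry a modified cAMP-gated CNG channel and express endogenous PDE4; plated 1000 cells/well, compounds up to 22.9 uM final. Membrane-potential dye fluorescence (ex 535/em 590) was read; parental cells received 10 uM forskolin + 100 uM RO 20-1724.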

[8] = qHTS Assay for Lipid Storage Modulators (AID 1519; calls by dose curve); conditions: Drosophila S3 cells, BODIPY lipid droplet/cell ratio, laser cytometry, cells loaded with oleic acid; for activity change, negative = inhibition: at 25.7 µM (top of the series)
Procedure, shortened: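 Cells seeded at 5,000 per well were treated with compounds over a concentration series and loaded with oleic acid (400 uM, as added). Lipid droplet fluorescence (488 nm excitation, 500-530 nm channel) was read by laser-scanning cytometry and normalized to 20 uM Triacsin C.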

[9] = target: ATP-dependent 6-phosphofructokinase (Trypanosoma brucei brucei) (UniProt O15648); assay: qHTS Assay to Find Inhibitors of T. brucei phosphofructokinase: hit validation (AID 492961); note: % is set by controls: 0 for no effect and ±100 for the full control effect
Sequence of ATP-dependent 6-phosphofructokinase (Trypanosoma brucei brucei) (O15648 whole entry, looked up): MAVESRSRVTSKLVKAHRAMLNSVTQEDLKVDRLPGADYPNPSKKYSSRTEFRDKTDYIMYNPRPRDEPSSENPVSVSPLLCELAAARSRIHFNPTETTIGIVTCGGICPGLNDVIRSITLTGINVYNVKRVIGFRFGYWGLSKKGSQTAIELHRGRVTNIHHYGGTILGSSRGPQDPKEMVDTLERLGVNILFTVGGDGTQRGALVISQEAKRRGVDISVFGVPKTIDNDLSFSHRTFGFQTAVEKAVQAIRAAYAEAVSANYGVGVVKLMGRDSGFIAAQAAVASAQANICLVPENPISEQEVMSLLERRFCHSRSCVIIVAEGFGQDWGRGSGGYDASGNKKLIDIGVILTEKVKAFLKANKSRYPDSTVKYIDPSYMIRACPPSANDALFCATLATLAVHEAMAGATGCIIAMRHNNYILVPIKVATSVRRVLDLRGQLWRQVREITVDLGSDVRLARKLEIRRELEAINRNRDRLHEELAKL
Procedure, shortened: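 Luminescence from ADP-Glo reports ADP generated as T. brucei PFK (1.25 nM) phosphorylates 0.5 mM fructose-6-phosphate using 0.1 mM ATP. Reactions ran 45 min at room temperature, pH 8.0.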

[10] = target: Ubiquitin carboxyl-terminal hydrolase 1 (Homo sapiens) (UniProt O94782); assay: Inhibitors of USP1/UAF1: Pilot qHTS (AID 504865);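 note: rhodamine fluorescence freed from ubiquitin-rhodamine substrate followed over time; top concentration of the series differs between compounds; % is set by controls: 0 for no effect and ±100 for the full control effect; nearly all actives have a fitted effect of over 35% in size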
Sequence of Ubiquitin carboxyl-terminal hydrolase 1 (Homo sapiens) (O94782 whole entry, looked up): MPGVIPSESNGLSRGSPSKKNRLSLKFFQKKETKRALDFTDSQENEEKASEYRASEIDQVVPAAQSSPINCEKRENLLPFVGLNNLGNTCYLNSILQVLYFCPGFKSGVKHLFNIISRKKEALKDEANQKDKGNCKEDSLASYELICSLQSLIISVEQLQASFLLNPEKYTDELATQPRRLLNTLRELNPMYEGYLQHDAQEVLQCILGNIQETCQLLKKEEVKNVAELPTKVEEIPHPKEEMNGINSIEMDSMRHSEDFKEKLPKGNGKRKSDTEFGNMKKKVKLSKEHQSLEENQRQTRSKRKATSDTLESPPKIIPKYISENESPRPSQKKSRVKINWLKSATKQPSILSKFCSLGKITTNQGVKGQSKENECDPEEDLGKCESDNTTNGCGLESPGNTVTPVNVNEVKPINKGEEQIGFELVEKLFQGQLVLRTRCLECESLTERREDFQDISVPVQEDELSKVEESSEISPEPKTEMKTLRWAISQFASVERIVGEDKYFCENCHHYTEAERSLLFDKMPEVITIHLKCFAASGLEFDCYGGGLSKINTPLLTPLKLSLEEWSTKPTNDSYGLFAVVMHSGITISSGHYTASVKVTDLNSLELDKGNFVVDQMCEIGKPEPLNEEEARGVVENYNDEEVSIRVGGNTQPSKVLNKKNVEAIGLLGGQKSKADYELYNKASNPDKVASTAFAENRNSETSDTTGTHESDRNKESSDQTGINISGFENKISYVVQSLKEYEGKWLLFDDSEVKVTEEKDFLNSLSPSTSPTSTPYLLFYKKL
Procedure, shortened: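 Kinetic fluorescence assay: 1nM USP1/UAF1, 15 min compound preincubation, then 150nM Ub-Rho; 480/540 nm.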

[11] = target: Luciferin 4-monooxygenase (Photinus pyralis) (UniProt P08659); assay: Biochemical firefly luciferase enzyme assay for NPC (AID 624030);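 note: purified P. pyralis luciferase at 10 nM with luciferin and ATP substrate; 0% = DMSO and -100% = full luciferase inhibition by PTC124 control; nearly all actives have a fitted effect of over 70% in size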
Sequence of Luciferin 4-monooxygenase (Photinus pyralis) (P08659 whole entry, looked up): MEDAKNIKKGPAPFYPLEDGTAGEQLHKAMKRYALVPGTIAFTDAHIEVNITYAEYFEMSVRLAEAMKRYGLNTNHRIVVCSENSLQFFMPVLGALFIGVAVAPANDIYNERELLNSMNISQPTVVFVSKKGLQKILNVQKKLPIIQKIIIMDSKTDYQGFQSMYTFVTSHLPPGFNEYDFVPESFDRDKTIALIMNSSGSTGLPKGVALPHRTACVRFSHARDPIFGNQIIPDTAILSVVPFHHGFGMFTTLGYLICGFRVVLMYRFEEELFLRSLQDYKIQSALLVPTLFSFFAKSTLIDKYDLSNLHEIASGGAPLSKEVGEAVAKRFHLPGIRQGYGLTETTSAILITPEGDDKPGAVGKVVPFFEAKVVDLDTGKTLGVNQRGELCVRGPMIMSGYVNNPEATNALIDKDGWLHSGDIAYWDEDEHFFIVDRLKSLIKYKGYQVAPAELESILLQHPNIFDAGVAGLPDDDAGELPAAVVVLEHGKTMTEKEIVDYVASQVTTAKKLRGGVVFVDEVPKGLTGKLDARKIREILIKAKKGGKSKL
Procedure, shortened: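 Purified P. pyralis luciferase at 10 nM in 50 mM Tris Acetate (final), luminescence read within 5 minutes of enzyme addition to compounds. Activity normalised to PTC124 versus DMSO; concentration-response curves classed by r2, magnitude and activity.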

[12] = S16 Schwann cell viability assay (CellTiter-Glo assay) (AID 624031);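 note: cellular ATP luminescence as a viability measure; plate controls were DMSO-treated cells for no effect and cell-free wells for full effect; nearly all actives have a fitted effect of over 70% in size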
Procedure, shortened: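 This viability control uses native rat S16 Schwann cells grown in DMEM plus 10% FBS. After a 24 h compound treatment at 37 °C, CellTiter-Glo luminescence reports ATP content, scaled against DMSO-treated and cell-free wells.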

[13] = qHTS profiling for inhibitors of Plasmodium falciparum proliferation (AID 504749); note: nearly all actives have a fitted effect of over 60% in size; note: potency is the fitted concentration of half-maximal effect;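 for activity, negative = inhibition: 0% = DMSO vehicle and full inhibition = artemisinin control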; conditions: P. falciparum in erythrocytes, SYBR Green DNA, 72 h
Procedure, shortened: (§1)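 SYBR Green fluorescence (ex 485 nm, em 535 nm) reports parasite DNA after 72 h compound exposure of infected red cells at 0.3% parasitemia, 2.5% hematocrit; signal normalized to 0.29 uM artemisinin and vehicle wells.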

C2A = assay: as above; conditions: P. falciparum in erythrocytes, SYBR Green DNA, 72 h; series mostly up to 12.8 µM
Procedure, shortened: as §1

CP191 = assay: as above; conditions: P. falciparum in erythrocytes, SYBR Green DNA, 72 h; series mostly up to 12.8 µM
Procedure, shortened: as §1

CP250 = assay: as above; conditions: P. falciparum in erythrocytes, SYBR Green DNA, 72 h; series mostly up to 12.8 µM
Procedure, shortened: as §1

FAB9 = assay: as above; conditions: P. falciparum in erythrocytes, SYBR Green DNA, 72 h; series mostly up to 12.8 µM
Procedure, shortened: as §1

JCK = assay: as above; conditions: P. falciparum in erythrocytes, SYBR Green DNA, 72 h; series mostly up to 12.8 µM
Procedure, shortened: as §1

SC27B = assay: as above; conditions: P. falciparum in erythrocytes, SYBR Green DNA, 72 h; series mostly up to 12.8 µM
Procedure, shortened: as §1

[14] = NFAT Signaling Pathway (AID 444; active = well fitted curve in either direction with a large enough effect, not every such curve was filed as active); conditions: Jurkat NFAT-bla M1, carbachol, beta-lactamase ratio, 5 h; at 17.2 µM (top of the series) unless noted
Procedure, shortened: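 Jurkat cells with NFAT-driven β-lactamase reporter and co-expressed M1 receptor, stimulated with carbachol (final 1 uM, ~EC50), compound titration, 5 h at 37 °C. CCF4 loaded 1 h at RT; 460/530 nm ratio gave %activity and AC50.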

[15] = measured here: cell count channel max response
[16] = measured here: lipid channel max response

COc1cc2nc(N3CCN(C(=O)[C@@H]4CCCO4)CC3)nc(N)c2cc1OC
-3.95%: max response [8, 15]
inactive: outcome [1] | Potency [2] | outcome [3] | Potency [4] > 20.6 µM | Potency [5] > 20.6 µM | Potency [6] | outcome [7] | activity change, negative = inhibition [8] 2.61% | outcome [9] | Potency [10] | Potency [11] | outcome [12] | activity, negative = inhibition ([13]; at 28.7 µM (top of the series), parasite line A) 10.8% | activity, negative = inhibition ([13]; at 28.7 µM (top of the series), parasite line B) 8.54% | Potency (C2A) | Potency (CP191) | Potency (CP250) | Potency (FAB9) | Potency (JCK) | Potency (SC27B)
-0.955%: max response [8, 16]

CC(=O)N[C@@H](CC(=O)O)C(=O)O
-3.12%: max response [8, 15]
-4.28%: max response [8, 16]
inactive: outcome [1] | Potency [2] | outcome [3] | Potency [4] > 20.6 µM | Potency [5] > 20.6 µM | Potency [6] | outcome [7] | activity change, negative = inhibition [8] -1.04% | Potency [10]

CC(C)(CO)[C@H](O)C(=O)NCCCO
inactive: outcome [1] | Potency [2] | activity change, negative = inhibition [14] 9.07% | outcome [3] | Potency [6] | outcome [7] | activity change, negative = inhibition [8] -3.05% | Potency [10]
-6.65%: max response [8, 15]
-8.62%: max response [8, 16]

O=C(O)[C@@H](O)[C@@H](O)[C@@H](O)[C@@H](O)C(=O)O (tested in a mixture with another compound)
inactive: outcome [1] | Potency [2] | activity change, negative = inhibition [14] -16.6% | outcome [3] | Potency [6] | outcome [7] | activity change, negative = inhibition [8] -0.616% | Potency [11]
-7.78%: max response [8, 16]
-10.9%: max response [8, 15]

OCCN1CCN(CCC=C2c3ccccc3Sc3ccc(Cl)cc32)CC1
inactive: outcome [1] | outcome [3] | Potency [4] > 20.6 µM | Potency [5] > 20.6 µM | Potency [6] | outcome [7] | activity change, negative = inhibition [8] -7.08% | outcome [9] | Potency [10] | Potency [11] | Potency (C2A) | Potency (FAB9) | Potency (JCK) | Potency (SC27B)
active: Potency [2] 15.8 µM | Potency (CP191) 3.98 µM
-13.2%: max response [8, 15]
-20.1%: max response [8, 16]

CN1CCN([C@@H](c2ccccc2)c2ccc(Cl)cc2)CC1
inactive: outcome [1] | Potency [2] | outcome [3] | Potency [4] > 20.6 µM | Potency [5] > 20.6 µM | Potency [6] | outcome [7] | activity change, negative = inhibition [8] -3.4% | outcome [9] | Potency [10] | Potency [11] | activity, negative = inhibition ([13]; at 12.8 µM (top of the series), parasite line A) 1.67% | activity, negative = inhibition ([13]; at 12.8 µM (top of the series), parasite line B) -12.4% | Potency (C2A) | Potency (CP191) | Potency (CP250) | Potency (FAB9) | Potency (JCK) | Potency (SC27B)
-16%: max response [8, 15]
-18.7%: max response [8, 16]

CNC[C@H](O)[C@H](O)[C@H](O)[C@H](O)CO
-14.3%: max response [8, 16]
inactive: outcome [1] | Potency [2] | activity change, negative = inhibition [14] 3.99% | outcome [3] | Potency [6] | outcome [7] | activity change, negative = inhibition [8] -1.7% | Potency [10]
-11%: max response [8, 15]

Source: PubChem BioAssay (NCATS)
